Read-out in assay [1]: Interleukin-8 (IL8), CXCL8 (gene 3576)
Briefly: BSK_CASM3C_IL8: BioMAP Diversity Plus: CASM3C Assay for Interleukin-8 (IL8) Biomarker Activity (AID 2283042).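 Also: IL-8 protein level quantified by ELISA.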 The conditions noted are these: primary human coronary artery smooth muscle cells; actives raise or lower the signal.

Read-out in assay [2]: Human Leukocyte Antigen - DR isotype (HLADR), HLA-DRA (gene 3122)
Briefly: BSK_CASM3C_HLADR: BioMAP Diversity Plus: CASM3C Assay for Human Leukocyte Antigen - DR isotype (HLADR) Biomarker Activity (AID 2283043).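 Also: cell-surface HLA-DR protein level quantified by ELISA.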 Conditions: primary human coronary artery smooth muscle cells; actives raise or lower the signal.

Read-out in assay [3]: Macrophage colony-stimulating factor (MCSF), CSF1 (gene 1435)
Put plainly: BSK_CASM3C_MCSF: BioMAP Diversity Plus: CASM3C Assay for Macrophage colony-stimulating factor (MCSF) Biomarker Activity (AID 2283044).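 Also: M-CSF protein amount quantified by ELISA after 24 h exposure.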 Conditions: primary human coronary artery smooth muscle cells; actives raise or lower the signal.

Read-out in assay [4]: Low-density lipoprotein receptor (LDLR), LDLR (gene 3949)
Put plainly: BSK_CASM3C_LDLR: BioMAP Diversity Plus: CASM3C Assay for Low-density lipoprotein receptor (LDLR) Biomarker Activity (AID 2283045).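 Also: LDLR protein level on the cell surface quantified by ELISA.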 The conditions noted are these: primary human coronary artery smooth muscle cells; actives raise or lower the signal.

Read-out in assay [5]: Monocyte Chemoattractant Protein-1 (MCP1), CCL2 (gene 6347)
Put plainly: BSK_CASM3C_MCP1: BioMAP Diversity Plus: CASM3C Assay for Monocyte Chemoattractant Protein-1 (MCP1) Biomarker Activity (AID 2283046).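 Also: MCP-1 level quantified by ELISA 24 h after dosing.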 Conditions: primary human coronary artery smooth muscle cells; actives raise or lower the signal.

The nature of assay [6]: BSK_CASM3C_Proliferation: Cell Proliferation Assessment in the BioMAP Diversity Plus: CASM3C Assay (AID 2283047).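 Also: sulforhodamine B total protein stain as relative cell number at 560 nm; sub-confluent cells exposed 48 h before staining; fitted both ways against DMSO so gain or loss of cell number.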 Conditions: primary human coronary artery smooth muscle cells.
Read-out in assay [7]: Monokine induced gamma interferon (MIG), CXCL9 (gene 4283)
Put plainly: BSK_CASM3C_MIG: BioMAP Diversity Plus: CASM3C Assay for Monokine induced gamma interferon (MIG) Biomarker Activity (AID 2283048).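 Also: MIG protein level measured by ELISA.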 The conditions noted are these: primary human coronary artery smooth muscle cells; actives raise or lower the signal.

Read-out in assay [8]: serum amyloid A (SAA), SAA1 (gene 6288)
Briefly: BSK_CASM3C_SAA: BioMAP Diversity Plus: CASM3C Assay for serum amyloid A (SAA) Biomarker Activity (AID 2283049).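 Also: SAA protein level quantified by ELISA.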 The conditions noted are these: primary human coronary artery smooth muscle cells; actives raise or lower the signal.

Assay [9] is described as follows: BSK_CASM3C_SRB: Viability Assessment in the BioMAP Diversity Plus: CASM3C Assay (AID 2283050).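 Also: total protein by SRB staining as cytotoxicity measure in parallel cultures; cells exposed to compound for 24 h.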 The conditions noted are these: primary human coronary artery smooth muscle cells.
Read-out in assay [10]: Thrombomodulin, THBD (gene 7056)
Briefly: BSK_CASM3C_Thrombomodulin: BioMAP Diversity Plus: CASM3C Assay for Thrombomodulin Biomarker Activity (AID 2283051).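 Also: thrombomodulin protein level measured by ELISA 24 h after dosing.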 The conditions noted are these: primary human coronary artery smooth muscle cells; actives raise or lower the signal.

Read-out in assay [11]: Tissue Factor, F3 (gene 2152)
Put plainly: BSK_CASM3C_TissueFactor: BioMAP Diversity Plus: CASM3C Assay for Tissue Factor Biomarker Activity (AID 2283052).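 Also: cell surface tissue factor protein level read by ELISA.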 The conditions noted are these: primary human coronary artery smooth muscle cells; actives raise or lower the signal.

Read-out in assay [12]: Interferon-gamma inducible Protein 10 (IP10), CXCL10 (gene 3627)
Put plainly: BSK_hDFCGF_IP10: BioMAP Diversity Plus: hDFCGF Assay for Interferon-gamma inducible Protein 10 (IP10) Biomarker Activity (AID 2283053). Conditions: primary human foreskin fibroblasts; actives raise or lower the signal. Summed up:
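Primary foreskin fibroblasts, human; 24 h compound exposure; IP-10 by ELISA; bidirectional fit vs DMSO.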

Read-out in assay [13]: Urokinase-type plasminogen activator receptor (uPAR), PLAUR (gene 5329)
Briefly: BSK_CASM3C_uPAR: BioMAP Diversity Plus: CASM3C Assay for Urokinase-type plasminogen activator receptor (uPAR) Biomarker Activity (AID 2283054).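 Also: cell-surface uPAR protein level quantified by ELISA.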 Conditions: primary human coronary artery smooth muscle cells; actives raise or lower the signal.

Read-out in assay [14]: Vascular cell adhesion molecule 1 (VCAM1), VCAM1 (gene 7412)
Put plainly: BSK_CASM3C_VCAM1: BioMAP Diversity Plus: CASM3C Assay for Vascular cell adhesion molecule 1 (VCAM1) Biomarker Activity (AID 2283055).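 Also: VCAM-1 protein level quantified by ELISA on the cells.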 Conditions: primary human coronary artery smooth muscle cells; actives raise or lower the signal.

Read-out in assay [15]: Collagen III, COL3A1 (gene 1281)
Put plainly: BSK_hDFCGF_CollagenIII: BioMAP Diversity Plus: hDFCGF Assay for Collagen III Biomarker Activity (AID 2283056). The conditions noted are these: primary human foreskin fibroblasts; actives raise or lower the signal. Summed up:
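Cells: human foreskin fibroblasts, primary. Dosing followed by 24 h incubation, then ELISA for collagen III. Both increases and decreases scored relative to DMSO.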

Read-out in assay [16]: Epidermal growth factor receptor (EGFR), EGFR (gene 1956)
Briefly: BSK_hDFCGF_EGFR: BioMAP Diversity Plus: hDFCGF Assay for Epidermal growth factor receptor (EGFR) Biomarker Activity (AID 2283057). Conditions: primary human foreskin fibroblasts; actives raise or lower the signal. The essentials: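 hDFCGF system, primary human foreskin fibroblasts; compound 24 h; EGFR measured by ELISA; DMSO = negative control/baseline; bidirectional fitting.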

Read-out in assay [17]: Interleukin-8 (IL8), CXCL8 (gene 3576)
Put plainly: BSK_hDFCGF_IL8: BioMAP Diversity Plus: hDFCGF Assay for Interleukin-8 (IL8) Biomarker Activity (AID 2283058). Conditions: primary human foreskin fibroblasts; actives raise or lower the signal. The essentials: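 IL-8 levels from compound-treated primary human fibroblasts were read by ELISA at 24 h, with DMSO serving as baseline for bidirectional fitting.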

Assay [18] in a line: BSK_hDFCGF_Proliferation: Cell Proliferation Assessment in the BioMAP Diversity Plus: hDFCGF Assay (AID 2283059).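 Also: curves fitted for both rise and fall of signal versus DMSO baseline.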 The conditions noted are these: primary human foreskin fibroblasts. Summed up:
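Total protein read at 560 nm after 0.1% SRB staining of TCA-fixed human skin fibroblasts, […]. Activity is fitted in both directions relative to DMSO as baseline.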

Read-out in assay [19]: Macrophage colony-stimulating factor (MCSF), CSF1 (gene 1435)
Put plainly: BSK_hDFCGF_MCSF: BioMAP Diversity Plus: hDFCGF Assay for Macrophage colony-stimulating factor (MCSF) Biomarker Activity (AID 2283060). Conditions: primary human foreskin fibroblasts; actives raise or lower the signal. The essentials:
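M-CSF levels, determined by ELISA, are taken at 24 h after dosing human skin fibroblasts. Responses in either direction are fitted with DMSO serving as the baseline.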

A short description of assay [20]: BSK_hDFCGF_SRB: Viability Assessment in the BioMAP Diversity Plus: hDFCGF Assay (AID 2283061).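 Also: cells exposed to compound for 24 h before the read.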 The conditions noted are these: primary human foreskin fibroblasts. Summed up: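 Cells were dosed with test chemical, cultured 24 h, fixed with 10% TCA, then stained with 0.1% SRB and read at 560 nm. The fibroblasts were human foreskin primary cells, and DMSO served as baseline.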

Several values for one entry are separate records, joined by “and”; a condition that tells them apart may be missing. Identical values can stand only once. More than one record can exist for a structure, and the calls need not agree. Activity calls are given as the source filed them. The calls were made as follows: active = hit-call score of the fitted dose curve at least 0.9, where 1 is the maximum; inactive = score below 0.9.

A word on the AC50: it is the midpoint of the concentration-response curve, whichever way the signal moves. For `COc1ccc(O)c(C(C)(C)C)c1`, the AC50 in [1] is 5.43 µM (active); in assay [7], 3.97 µM (active); in [15], 3.97 µM (active) and 8.37 µM (active). For the same molecule, the outcome in assay [1], in assay [2], in [3], in assay [4], in assay [5] and in [6] was inactive. Besides, the result in assay [7], in assay [8], in [9], in assay [10], in [11] and in assay [12] was inactive. For the same molecule, the outcome in assay [13], in [14], in assay [15], in [16], in [17] and in assay [18] was inactive. Moreover, the outcome in assay [19] and in [20] was inactive.

Regarding `CCSC(=O)N(CC)C1CCCCC1`, the outcome in assay [1], in [2], in assay [3], in assay [4], in assay [5] and in [6] was inactive. Also, the outcome in [7], in assay [8], in assay [9], in assay [10], in assay [11] and in assay [12] was inactive. Besides, the result in [13], in assay [14], in [15], in assay [16], in assay [17] and in assay [18] was inactive. Also, the result in assay [20] was inactive.

`CC1=C2C[C@H]3[C@@H](CC=C4C[C@@H](O)CC[C@@]43C)[C@@H]2CC[C@]12O[C@@H]1C[C@H](C)CN[C@H]1[C@H]2C`: the result in assay [1], in assay [2], in [3], in assay [5], in assay [6] and in assay [7] was inactive. The result in [8], in [9], in assay [10], in assay [11], in [12] and in [13] was inactive. Further, the outcome in assay [14], in assay [15], in [16], in assay [17], in [18] and in assay [20] was inactive. For the same molecule, in assay [4], the AC50 is 2.8 µM (active).

As for `CN(C)CCO`, the result in assay [1], in assay [2], in assay [3], in [4], in assay [5] and in [6] was inactive. The outcome in assay [7], in assay [8], in assay [9], in assay [10], in assay [11] and in assay [12] was inactive. Also, the outcome in assay [13], in [14], in [15], in assay [16], in [17] and in [18] was inactive. For the same molecule, in [20], the result was inactive.

As to `CCC(C)c1cc([N+](=O)[O-])cc([N+](=O)[O-])c1O` (stereo not drawn), the outcome in [1], in [3], in assay [4], in assay [5], in assay [7] and in assay [8] was inactive. The outcome in [10], in assay [11], in [12], in assay [14], in assay [15] and in [16] was inactive. Besides, in [17], the result was inactive. Further, the half-maximal activity concentration (AC50) is 14.6 µM (active) in assay [2]; 33.7 µM (active) in [6]; 30.2 µM (active) in [9]; 31.3 µM (active) in assay [13]; 3.85 µM (active) in assay [18]; 7.45 µM (active) in [20].

Turning to `O=NN(c1ccccc1)c1ccccc1`, the result in assay [1], in [2], in assay [3], in [4], in assay [5] and in [6] was inactive. The outcome in assay [7], in assay [8], in [9], in [11], in [12] and in assay [13] was inactive. Also, the result in assay [14], in [15], in [16], in assay [17], in [18] and in assay [20] was inactive. In addition, the AC50 in [10] is 4.46 µM (active).
